# The panel holds about 83,000 compounds, 20% with a hit somewhere; the sample as a whole holds those more often.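 Each cell line was grown in a 96-well plate and treated with one concentration of compound for 48 hours. Values below 10 were considered active.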 A number with no mark means an inactive call. Calls of active or inactive are those of the source.
# What was measured:
# Test in all cases: NCI-60 one-dose screen, 48 h (100 = growth as untreated, 0 = no growth, -100 = all killed)
# Conditions in all cases: 10 µM unless noted
# HCT-15 colon = system: HCT-15 colon
# HT29 colon = system: HT29 colon
# SNB-75 CNS = system: SNB-75 CNS
# SNB-19 CNS = system: SNB-19 CNS
# U251 CNS = system: U251 CNS
# PC-3 prostate = system: PC-3 prostate
# SK-MEL-5 melanoma = system: SK-MEL-5 melanoma
# UACC-62 melanoma = system: UACC-62 melanoma
# LOX IMVI melanoma = system: LOX IMVI melanoma
# SK-MEL-28 melanoma = system: SK-MEL-28 melanoma
Compound,growth (HCT-15 colon),growth (HT29 colon),growth (SNB-75 CNS),growth (SNB-19 CNS) [%],growth (U251 CNS),growth (PC-3 prostate),growth (SK-MEL-5 melanoma) [%],growth (UACC-62 melanoma) [%],growth (LOX IMVI melanoma),growth (SK-MEL-28 melanoma) [%]
CC/C(=C(\c1ccc(O)cc1)c1ccc(OCCN(C)CCN(C)C(=O)CCC(=O)c2c(C)[nH]c(/C=C3\N=C(c4ccc[nH]4)C=C3OC)c2C)cc1)c1ccccc1,34.3%,15.5%,92.4%,108,63.2%,61.4%,78.2,14.2,33.6%,61.7
Nc1c(C(=O)Nc2c(Cl)cccc2Cl)sc2nc3c(cc12)CCCCC3,32.5%,34.1%,26.7%,68.5,66.7%,70.6%,66.3,29,58.6%,59.2
COc1cc(-c2csc(NC(=O)Nc3ccc(Cl)cc3Cl)n2)cc(OC)c1OC,23%,10.8%,4.13% (active),41.7,25.7%,18.7%,18.4,30.9,28.9%,62.6
CCN(CC)S(=O)(=O)c1ccc2[nH]c(=O)cc(C(=O)Nc3ccc(OC)cc3OC)c2c1,106%,126%,110%,104,108%,105%,111,103,106%,123
COc1ccc(N=C2NN=C(c3ccc(F)cc3)CS2)cc1OC,96.5%,100%,123%,94.3,87.4%,93.2%,86.8,86.6,85.5%,114
CC(C)[C@H](CO)Nc1nc(Nc2ccc(C(=O)NCCNS(=O)(=O)c3cccc4c(N(C)C)cccc34)c(Cl)c2)c2ncn(C(C)C)c2n1,51.9%,9.2% (active),10.6%,24.6,1.44% (active),17%,12.1,22.2,-3.44% (active),15.7
COc1ccc(NC(=O)/N=c2\oc3c(OC)cccc3cc2-c2cc3ccccc3[nH]2)cc1,73.3%,57.7%,-8.95% (active),36.2,34.1%,39.3%,60.6,65.6,73.1%,81.9
O=[N+]([O-])c1cc(S(=O)(=O)OCC2CO2)ccc1Cl (stereo not given),93.4%,49.7%,89.9%,110,98.9%,83.7%,102,111,39.1%,90.1
O=c1oc2cc(OS(=O)(=O)c3ccc(F)cc3)ccc2c2c1CCCCC2,26.8%,27.5%,80.9%,78.1,57.6%,44.6%,32.8,65.3,88.1%,86.1
Cc1cc2c(C(C)C)c(O)c(O)c(C=NCCCCCCC(=O)O)c2c(O)c1-c1c(C)cc2c(C(C)C)c(O)c(O)c(C=NCCCCCCC(=O)O)c2c1O,16.1%,19%,50.1%,21.8,14.3%,18.4%,30.2,28.7,4.47% (active),40.2
CN=S(=O)(NC(=O)c1ccc(Cl)cc1Cl)c1ccc(Br)s1 (stereo not given),99.9%,112%,73.4%,103,89.3%,79.2%,95.3,99.9,105%,102
CCCCCCOc1ccc(C2(Cl)c3ccccc3N(C)c3ccccc32)cc1,44.7%,35.1%,63.3%,47.1,-8.78% (active),21.8%,33.2,38.1,-33.8% (active),24.5
O=C(/C=C/CN1CCCCC1)Nc1cc2c(Nc3ccc(F)c(Cl)c3F)ncnc2cc1OCCOC(F)F,7.81% (active),2.26% (active),-12.1% (active),40.9,31.1%,1.81% (active),25.3,34.1,12.5%,48.6
